Source: PubChem BioAssay
Only some compounds are listed: those with a hit (about 3% of all), similar ones and a draw of the others.
CF NFkB block: inhibitors of cystic fibrosis induced NF-kB | KKLEB NF-kB-GFP reporter, PAF-induced, GFP fluorescence overnight | inhibition, % at 5 µM | actives 0.86% (n = 360,000) | AID 588850;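 active means at least 50% inhibition at 5 µM, scaled per plate between neutral and stimulator controls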;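 further: PAF is a Pseudomonas aeruginosa culture filtrate used as stimulus; plate controls were PAF-stimulated DMSO wells for no effect and unstimulated DMSO wells for full effect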
HIF-2a block: inhibitors of HIF-2a | 786-0 RCC cells HIF-2a reporter, luciferase luminescence, overnight | inhibition, % at 18.8 µM | actives 0.72% (n = 360,000);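 active means inhibition of the luminescence signal of 40% or more relative to plate controls, in a single-dose primary screen at 18.75 µM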
Peg3 prom inh: Peg3 promoter activity inhibition; AID 588405; HeLa PEG-Prom luciferase reporter, luminescence, overnight; inhibition, % at 20 µM; actives 1.7% (n = 360,000);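 active means inhibition of at least 50% at 20 µM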
ABHD5 PLIN5 PPI: ABHD5-PLIN5 protein interaction inhibition | Split G. princeps luciferase complementation, luminescence, 4 h | inhibition, % at 4 µM | actives 0.78% (n = 360,000);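 active means inhibition above the mean inhibition across every tested compound plus 3 SD, cut at about 22% in these data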;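 further: 0% = DMSO only wells and the 100% control is not disclosed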
TRPM1 prom inh: MITF TRPM1 promoter inhibition in SK-MEL-5 cells | inhibition, % at 12.5 µM | SK-MEL-5 TRPM1 promoter luciferase, 24 h | actives 0.83% (n = 330,000);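 active means mean inhibition across replicates of 60% or more, whatever share of single replicates reaches that level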
KKLEB tox: reduces viability of KKLEB cystic fibrosis airway cells; KKLEB CF airway cells viability, ATPlite luminescence, overnight; hits give low values; cells stimulated with P. aeruginosa culture filtrate; activity change (cytotoxicity), % at 5 µM; actives 0.36% (n = 360,000); AID 602141;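 active means corrected activity change at or below -50% at 5 µM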
ABHD5-PLIN5 conf: ABHD5-PLIN5 interaction inhibition, confirmed; shares compounds with ABHD5 PLIN5 PPI; biochemical ABHD5-PLIN5 interaction, luminescence; inhibition, % at 4 µM; actives 67% (n = 2,200); in the data active means inhibition above about 23%;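 further: 0% = DMSO vehicle wells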
HNF4 counter: HNF4 split-luciferase signal hit, counter-screen; shares compounds with ABHD5 PLIN5 PPI; HNF4 dimerization, luminescence, biochemical; inhibition, % at 4 µM; actives 77% (n = 2,200);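 active means mean inhibition across replicate wells exceeding the computed hit threshold, cut at about 13% in these data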;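 further: light from luciferase halves that rejoin when HNF4 fusion proteins dimerize; 0% = DMSO only wells and the 100% control is not given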
Target sequence (P41235 whole entry, looked up, the tested form may be a part): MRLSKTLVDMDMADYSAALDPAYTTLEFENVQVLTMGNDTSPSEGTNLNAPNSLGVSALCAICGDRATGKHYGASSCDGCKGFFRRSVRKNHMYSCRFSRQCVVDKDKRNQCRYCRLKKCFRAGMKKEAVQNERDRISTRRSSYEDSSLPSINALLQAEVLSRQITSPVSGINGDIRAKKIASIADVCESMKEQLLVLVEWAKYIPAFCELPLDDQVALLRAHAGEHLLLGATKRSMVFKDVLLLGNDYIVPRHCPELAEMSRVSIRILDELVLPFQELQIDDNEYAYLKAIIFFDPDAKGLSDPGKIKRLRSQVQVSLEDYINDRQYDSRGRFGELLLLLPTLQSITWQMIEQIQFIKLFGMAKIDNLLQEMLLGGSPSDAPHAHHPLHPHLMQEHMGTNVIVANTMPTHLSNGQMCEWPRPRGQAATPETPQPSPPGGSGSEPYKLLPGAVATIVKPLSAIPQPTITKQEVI
Mdm2-MdmX confirm: confirmation of inhibitors of human Mdm2/MdmX interaction, set 2. inhibition, % at 8 µM. SaOS-2 split-luciferase Mdm2/MdmX complementation, luminescence. AID 504601. actives 99% (n = 740). shares compounds with HIF-2a block;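 active means mean inhibition of the luminescence signal across two replicates at or above 26 percent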
HIF-2a conf: confirmation of HIF-2a inhibitors. shares compounds with HIF-2a block. 786-0 RCC cells, HIF-2a luciferase reporter luminescence, overnight. inhibition, % at 18.8 µM. actives 56% (n = 1,800). AID 651580;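 active means mean inhibition across four replicates of at least 40 percent at the single tested concentration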
HIF-1a cs: HIF-1a inhibition counter-screen for HIF-2a hits | shares compounds with HIF-2a block | MiaPaCa-2 HIF-1a luciferase reporter, desferoxamine, overnight | inhibition, % at 18.8 µM | actives 72% (n = 1,800);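 active means mean inhibition of the reporter signal across four replicates at the single tested dose of 50% or more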
* = called active by the depositor; / = no result given.

SMILES	CF NFkB block	HIF-2a block	Peg3 prom inh	ABHD5 PLIN5 PPI	TRPM1 prom inh	KKLEB tox	ABHD5-PLIN5 conf	HNF4 counter	others
C[C@@H]1O[C@@H](O[C@@H]2C=C3CC[C@@H]4C(CC[C@]5(C)[C@@H](c6ccc(=O)oc6)CC[C@]45O)[C@@]3(C)CC2)[C@H](O)[C@H](O)[C@H]1O (stereo not given in full)	89*	86*	107*	-6	83*	-76*	/	/	HIF-2a conf=46*;HIF-1a cs=105*
c1cc2c(cc1-c1ccc3c(c1)OCO3)CNCc1cnnn1-2	-49	-252	-205	4	/	16	/	/
Nc1ncnc2c1ccn2[C@@H]1O[C@H](CO)[C@@H](O)[C@H]1O	87*	35*	100*	3	/	-97*	/	/	Mdm2-MdmX confirm=103*;HIF-2a conf=29;HIF-1a cs=103*
CC[C@@]1(O)C(=O)OCc2c1cc1n(c2=O)Cc2cc3c(NC(=O)CN)cccc3nc2-1	-5	21	-2	-3	42	-34	/	/	Mdm2-MdmX confirm=97*
COc1ccc(CC2NCC(O)C2OC(C)=O)cc1 (stereo not given)	80*	82*	108*	-7	91*	-45	/	/	HIF-2a conf=85*;HIF-1a cs=105*
COc1cccc(C(c2nnnn2Cc2ccccc2)N2CCC3(CC2)C(=O)NCN3c2ccccc2)c1OC (stereo not given)	-5	15	50	7	/	-2	/	/
S=P(Nn1cnnc1)(c1ccccc1)c1ccccc1	-6	24	11	30*	-1	9	3	3
CCOC(=O)[C@]12Cc3ccccc3[C@H]1N(C(C)C)C(=O)c1cc(OC)ccc12	/	21	/	13	/	/	/	/
CCOc1cc2c(cc1OCC)-n1cccc1C(c1cccc(OCC)c1O)NC2 (stereo not given)	18	22	11	1	7	-18	/	/
CCOC(=O)[C@]12Cc3cc(C)ccc3[C@H]1N(C(C)C)C(=O)c1ccccc12	/	88*	/	26*	/	/	25*	21*	HIF-2a conf=93*;HIF-1a cs=108*
COc1cc(/C=C/[N+](=O)[O-])ccc1O	-33	70*	18	70*	57	1	86*	93*	HIF-2a conf=52*;HIF-1a cs=21
Cn1c(O)c(/C=C2\C=Nc3ccccc32)c(=O)n(C)c1=O	-22	-5	8	35*	16	0	7	17*
COC(=O)C1=C(c2ccc(OC(F)(F)F)cc2)C[C@@H]2CC[C@H]1N2C(=O)NCCOc1ccc(OC)cc1	-2	16	-2	0	10	4	/	/
CC(=O)Nc1ccc(OC(=O)N2CCCCC2)cc1	7	85*	-3	-4	7	-2	/	/	HIF-2a conf=95*;HIF-1a cs=53*
CN1C(=O)C(=Cc2ccccc2OS(=O)(=O)c2ccccc2)C(=O)N(C)C1=O	22	-7	21	45*	-6	-12	76*	74*
O=C(CCN1CC1)OCCOC(=O)CCN1CC1	21	8	13	8	10	-11	/	/
COC(=O)C(Cc1ccc(N(CCCl)CCCl)cc1)N=Cc1ccccc1O (stereo not given)	75*	72*	97*	3	62*	-48	/	/	Mdm2-MdmX confirm=103*;HIF-2a conf=-5;HIF-1a cs=100*
NC(N)=N/N=C/c1cn(-c2ccccc2)nc1-c1cccs1	10	-34	106*	2	44	-24	/	/	Mdm2-MdmX confirm=103*
Cc1cccc(-n2c(O)c(C=Nc3ccc(Br)cn3)c(=O)[nH]c2=O)c1	5	9	14	24*	15	-1	7	28*
O=Cc1cn(Cc2cccc([N+](=O)[O-])c2)c2ccccc12	38	46*	101*	-3	24	-40	/	/	HIF-2a conf=63*;HIF-1a cs=-8
CC(CC(C)(C)N1CC1)=NO	-8	7	4	-6	3	-5	/	/
COC(=O)C1=C(c2cccc(C#N)c2)C[C@@H]2CC[C@H]1N2C(=O)NC1CC1	-4	9	9	-3	-7	15	/	/
O=C1C2CC(CN3CCCCC23)C2CCCCN12 (stereo not given)	-10	10	4	2	/	-9	/	/
CCOC(=O)[C@]12Cc3cc(OC)ccc3[C@H]1N(C1CCCCC1)C(=O)c1cc(OC)ccc12	/	88*	/	19	/	/	/	/	HIF-2a conf=89*;HIF-1a cs=105*
COc1cccc(-c2nn(CCC#N)cc2C(=O)Nc2ccccc2Cl)c1	16	14	26	3	-2	-16	/	/
SMILES	CF NFkB block	HIF-2a block	Peg3 prom inh	ABHD5 PLIN5 PPI	TRPM1 prom inh	KKLEB tox	ABHD5-PLIN5 conf	HNF4 counter	others
O=C1NCN(c2ccccc2)C12CCN(C(CCc1ccccc1)c1nnnn1C1CCCCC1)CC2 (stereo not given)	13	-36	50	-2	/	-1	/	/
C[C@]12CCC3C(CC[C@H]4C[C@@H](O)CC[C@]34C)C1=CC[C@@H]2O (stereo not given in full)	12	3	9	1	/	-2	/	/
CCOC(=O)[C@]12Cc3cc(OC)ccc3[C@H]1N(Cc1ccccc1)C(=O)c1cc(F)c(F)cc12	21	10	18	-6	-2	-8	/	/
CCOc1ccc(-c2cc(C)[n+](CCc3ccc(OC)c(OC)c3)c(-c3ccc(OCC)cc3)c2)cc1	14	-10	59*	24*	97*	-16	7	10
C=C1C(=O)O[C@@H]2C[C@@H](C)[C@@H]3C=CC(=O)[C@@]3(C)[C@@H](O)[C@H]12	88*	97*	92*	82*	106*	-60*	91*	90*	Mdm2-MdmX confirm=100*
COc1cc2c(cc1OC)C13CCN4CC5=CCOC(CC(=O)O)C(C5CC41)C3N2 (stereo not given)	-4	5	0	-4	8	-4	/	/
C[CH2][Hg][S]c1ccccc1C(=O)O	86*	97*	94*	28*	95*	-89*	49*	83*	Mdm2-MdmX confirm=102*
CCOC(=O)[C@]12Cc3ccccc3[C@H]1N(CCC(=O)OC)C(=O)c1ccccc12	/	23	/	12	/	/	/	/
CCC1([N+](=O)[O-])COP(=O)(NCc2cccnc2)OC1 (stereo not given)	-12	16	7	7	9	9	/	/
COC(=O)C1=C(c2ccc(OCc3ccccc3)cc2)C[C@@H]2CC[C@H]1N2C(=O)NCCN1CCOCC1	-6	0	11	-5	1	-10	/	/
